Source: PubChem BioAssay (NCATS)
Results filed as inconclusive are left out. Unmarked numbers belong to inactive results. Calls follow the shape of the dose curve; as a rule, active = well fitted curve in the direction sought with a large enough effect; inconclusive = small, poorly fitted or top-dose-only effect, or another doubt; inactive = no such curve, though single readings can be large or run the other way.

Assay: qHTS Assay for Identifying Gametocytocidal Compounds (AID 743244);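 also: actives lower the fluorescent signal which means gametocytes are killed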
Settings: P. falciparum 3D7 stage III-V gametocytes, alamarBlue, 72 h; max response: hits give low values
Excerpt: Malaria cases and deaths have dropped 50% in 29 countries since 2000 due to the combined effects of long-lasting insecticidal bednets, indoor residual spraying, and artemisinin-based combination therapies (ACTs). This success has raised hopes for malaria eradication and consequently stimulated interest in developing new reagents that block gametocyte transmission such as novel and safe gametocytocidal drugs. However, previous drug development efforts have focused primarily on the asexual parasites that cause symptoms, but not malaria transmission. Consequently, patients can remain infectious for weeks after the clearance of asexual parasites and clinical symptoms. To be transmitted from person to person via a mosquito, the parasites must switch from asexual to sexual development and produce male and female gametocytes. Malaria gametocytes consist of five stages (I, II, III, IV and V). The late stage gametocytes (III, IV and V) are difficult to be cultured in vitro and the long lifespan of mature gametocytes allows them being transmitted from host to mosquitoes unless they are completely eliminated by gametocytocidal agents. To identify gametocytocidal compounds which are capable of killing late stage P. falciparum gametocytes, a high throughput gametocyte viability assay was employed. This assay uses oxidoreduction indicator, alamarBlue, as a general measure of metabolic activity of gametocytes. Within live cells, the nonfluorescent resazurin is reduced to resorufin, a bright red fluorescence dye. Fluorescence decreases upon treatment of gametocytocidal compounds. P. falciparum gametocyte (3D7 strain) was used in this study.
The 1536-well gametocycidal viability assay was based on the previous method of Tanaka et al. Stage III-V gametocytes were tested against three compound libraries, including 4265 compounds from NCGC pharmaceutical collection, 400 from Malaria Box library, and 550 from an internal collection of kinase inhibitors. Briefly, 2.5 ul/well incomplete medium was dispensed into each well of 1,536-well plates using the Multidrop Combi followed by 23 nl compound transferring using the NX-TR Pintool (WAKO Scientific Solutions, San Diego, CA). Then, 2.5 ul/well of gametocytes was dispensed with a seeding density of 20,000 cells/well using the Multidrop Combi. The assay plates were incubated for 72 h at 37C with 5% CO2. After addition of 5 ul/well of 2X AlamarBlue dye (Life Technologies, cat. no. DAL1100), the plates were incubated for 24 h at 37C with 5% CO2 and then were read in a fluorescence detection mode (Ex = 525 nm, Em = 598 nm) on a ViewLux plate reader (PerkinElmer).
% is scaled to controls: 0 for no effect and ±100 for the full control effect.

Compared with `CC(=O)C(C)=O`, `C=CC[C@H](N)C(=O)O` is higher in max response: 0.793% for the first, 18.7% for the second.

Compared with `Nc1ncnc2c1ncn2C1CCCC1`, `Nc1ncnc2c1ncn2C1CCCO1` (stereo not given) is lower in max response: 29.2% for the first, -5.04% for the second.

First: CCCn1c(=O)c2[nH]c(C3CCCC3)nc2n(CCC)c1=O
Second: CCCC[C@@]1(C2CCCC2)Cc2cc(OCC(=O)O)c(Cl)c(Cl)c2C1=O
The max response of the first is higher: 13.8% for the first, 8.17% for the second.

First: COc1cccc(OC)c1OCCNCC1CSc2ccccc2O1 (stereo not given)
Second: COc1ccccc1N1CCN(CCCCN2C(=O)c3ccccc3C2=O)CC1
The max response of the first is lower: 8.7% for the first, 10.1% for the second.

Going from `CC(C)NC[C@H](O)COc1ccc(CC(N)=O)cc1` to `CC(C)NCC(O)COc1ccc(CC(N)=O)cc1` (stereo not given), the max response rises from 5.76% to 27.5%.

Going from `NS(=O)(=O)c1cccc2c1c([N+](=O)[O-])cc1nc(O)c(O)nc12` to `O=[N+]([O-])c1cccc2c(Br)[nH]nc12`, the max response falls from 24.6% to -25.7%.

Compared with `Brc1c(Br)c(Br)c2[nH]cnc2c1Br`, `CC(C)Cn1c(=O)n(C)c(=O)c2[nH]cnc21` is lower in max response: 7.09% for the first, 4.24% for the second.

Going from `O=C1NC(=O)c2cc(Nc3ccccc3)c(Nc3ccccc3)cc21` to `O=C(O)c1ccccc1Nc1ccccc1`, the max response falls from 5.21% to 4.62%.

Compared with `Cc1nc2n(c(=O)c1CCN1CCC(c3noc4cc(F)ccc34)CC1)CCCC2O` (stereo not given), `CCc1ccc2c(-c3cccc(Cl)c3)nc(=O)n(CC)c2n1` is higher in max response: 7.08% for the first, 15.8% for the second.

Compared with `O=c1[nH]ccc2c(O)cccc12`, `Oc1ccc(Cn2cc[nH]c2=S)cc1` is higher in max response: 22.6% for the first, 24% for the second.

First: CCCCCC(O)CCCC(=O)O (stereo not given)
Second: C#CC(N)CCC(=O)O (stereo not given)
The max response of the first is lower: -4.98% for the first, 8.18% for the second.

First: C[C@@H](NCCc1ccc(O)cc1)[C@@H](O)c1ccc(O)cc1
Second: CN(C)CCC(c1ccc(Br)cc1)c1ccccn1 (stereo not given)
The max response of the first is lower: 2.62% for the first, 11.9% for the second.

Going from `O=c1onc2n1-c1cc(Br)ccc1OC2` to `CCn1c(=O)[nH]c2cc(Cl)c(Cl)cc21`, the max response rises from 20.4% to 24.6%.

Compared with `COc1cc(C(O)C(=O)O)ccc1O` (stereo not given), `CC(N)(Cc1ccc(O)c(O)c1)C(=O)O` (stereo not given) is lower in max response: 20.3% for the first, 8.06% for the second.

Going from `CC[N+](CC)(CC)CC(=O)Nc1c(C)cccc1C` to `CCOC(=O)C12CC1/C(=N/O)c1ccccc1O2` (stereo not given), the max response falls from 14.2% to 0.715%.

First: CCCCCCCCCCC(C)(C)C(=O)Nc1c(OC)cc(OC)cc1OC
Second: CCCCCCCCCCCCCCCCCCOC[C@H](COP(=O)([O-])OCC[N+](C)(C)C)OC
The max response of the first is lower: -6% for the first, 10.4% for the second.

Compared with `NC1(C(=O)O)CCCCC1`, `CC1=C(/C=C/C(C)=C/C=C/C(C)=C\C(=O)O)C(C)(C)CCC1` is lower in max response: 26.2% for the first, 17.8% for the second.

Going from `CO/N=C(\C(=O)N[C@@H]1C(=O)N2C(C(=O)O)=C(CSc3nc(=O)c(O)nn3C)CSC12)c1csc(N)n1` (stereo not given in full) to `Cc1nc(N=Nc2ccc(S(=O)(=O)O)cc2S(=O)(=O)O)c(COP(=O)(O)O)c(C=O)c1O`, the max response falls from 32.5% to 14.8%.

First: CC(C)C[C@H](NC(=O)[C@H](O)[C@H](N)Cc1ccccc1)C(=O)O
Second: COC(=O)C(N)Cc1ccc(Cl)cc1 (stereo not given)
The max response of the first is lower: 2.38% for the first, 4.72% for the second.

First: Cc1nc2c(OCc3ccccc3)cccn2c1CC#N
Second: COc1cc(/C=C(\C#N)C(=O)Nc2nnc(C(F)(F)F)s2)ccc1OCc1ccc(C(F)(F)F)cc1C(F)(F)F
The max response of the first is higher: 18.4% for the first, 5.8% for the second.
